Source: PubChem BioAssay
Sampled rows, rich in hits. Any-hit rate of the full collection: about 2.7%.
eIF4E 4G PPI: eIF4E/eIF4G interaction inhibition in translation initiation. P63073+Q04637. TR-FRET eIF4E-eIF4GI(517-606) binding, 2 h. inhibition, % at 21.7 µM. actives 0.37% (n = 220,000). AID 782;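 active = inhibition above about 30%, limit read from the data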;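 also: 0% = full FRET control wells and 100% = background wells lacking eIF4GI fragment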
Mcl-1 Bim block: disrupts Bim peptide binding to human Mcl-1; inhibition, % at 10 µM; Q07820; Bead-based flow cytometry, Bim peptide-Mcl-1 binding; actives 0.1% (n = 190,000); in the data active = inhibition above about 40%;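 also: 0% = no compound tracer wells and 100% = peptide blocker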
Target sequence (Q07820 whole entry, looked up): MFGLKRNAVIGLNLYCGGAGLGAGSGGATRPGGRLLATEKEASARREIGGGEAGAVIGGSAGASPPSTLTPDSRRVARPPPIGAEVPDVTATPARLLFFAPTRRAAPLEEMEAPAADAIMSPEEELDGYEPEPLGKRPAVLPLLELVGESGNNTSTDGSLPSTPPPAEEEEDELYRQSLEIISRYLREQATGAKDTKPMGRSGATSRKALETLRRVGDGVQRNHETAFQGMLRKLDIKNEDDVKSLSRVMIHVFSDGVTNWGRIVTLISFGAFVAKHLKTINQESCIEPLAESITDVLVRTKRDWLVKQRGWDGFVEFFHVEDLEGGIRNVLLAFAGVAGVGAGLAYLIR
14-3-3 Bad inh: disrupts binding of bovine 14-3-3 zeta to phospho-Bad peptide. P63103. TR-FRET 14-3-3zeta/Dy647-pBad peptide displacement, 1 h. inhibition, % at 21.7 µM. actives 0.71% (n = 220,000). AID 781;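 active = inhibition above about 70%, limit read from the data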;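 also: 0% = full 14-3-3 plus peptide FRET controls and 100% = background without 14-3-3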
Target sequence (P63103 whole entry, looked up): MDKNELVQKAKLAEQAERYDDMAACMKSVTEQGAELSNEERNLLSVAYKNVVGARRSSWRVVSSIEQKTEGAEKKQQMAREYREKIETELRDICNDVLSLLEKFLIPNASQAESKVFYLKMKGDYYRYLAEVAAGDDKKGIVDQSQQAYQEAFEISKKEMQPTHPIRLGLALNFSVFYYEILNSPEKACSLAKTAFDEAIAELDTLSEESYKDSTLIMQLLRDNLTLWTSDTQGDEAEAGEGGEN
Mcl1-Bid inh: disrupts binding of human Mcl-1 to Bid peptide; TR-FRET Mcl-1/Bid-Dy647 peptide binding, 1536-well; inhibition, % at 21.7 µM; actives 0.97% (n = 220,000); AID 1021;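 active = compounds that cut the binding signal by more than half at the single screening dose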;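 also: His-tagged Mcl-1 with europium anti-His antibody binding Bid BH3 peptide; 0% = Mcl-1 plus peptide wells and 100% = peptide-only wells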
Mcl1-Noxa inh: disrupts binding of human Mcl-1 to Noxa peptide | Q07820 | TR-FRET Mcl-1/Noxa peptide binding, 2 h | inhibition, % at 21.7 µM | actives 1.5% (n = 220,000);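 active = compounds that cut the protein-peptide binding signal by more than 50% relative to plate controls in a single-dose test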;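 also: His-tagged Mcl-1 with rhodamine Noxa BH3 peptide and terbium anti-His antibody; 0% = Mcl-1 plus Noxa peptide wells and 100% = peptide-only wells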
Pf gamet viab: inhibitors of late stage P. falciparum gametocyte viability | P. falciparum stage V gametocytes, ATP luminescence, 24 h | inhibition, % at 10.9 µM | actives 0.065% (n = 150,000);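 active = inhibition above the mean plus 3 SD of compounds within the control limits, set per campaign, cut at about 38% in these data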;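 also: 0% = DMSO wells and 100% = medium only without gametocytes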
* hit, by the source's call; . = not tested or not shown; [ ] = dose if it differs, or a comment.

SMILES | eIF4E 4G PPI | Mcl-1 Bim block | 14-3-3 Bad inh | Mcl1-Bid inh | Mcl1-Noxa inh | Pf gamet viab
O=[N+]([O-])c1cc(Br)c(OCc2nnc(-c3ccccc3)o2)c(Br)c1 | -3.7 | -2.0 | -6.8 | -17.0 | -9.5 | -7.3
O=c1cc(-c2ccc(O)c(-c3c(O)cc(O)c4c(=O)cc(-c5ccc(O)cc5)oc34)c2)oc2cc(O)cc(O)c12 | 12.1 | 0.0 | 2.6 | 22.0 | 112.1* | 17.8
O=C(Nc1ccc(-c2cc3ccccc3oc2=O)c(Cl)c1)c1cccnc1 | -11.3 | -3.0 | 59.4 | -11.5 | -91.7 | .
COc1ccc(-c2nnc(SCC(=O)c3cc(C)n(Cc4cccs4)c3C)o2)cc1 | -21.9 | 0.0 | 74.7* | 37.4 | -96.4 | .
COC(=O)Cn1c(=O)c2c(n(Cc3ccccc3)c1=O)N/C(=C/c1ccc(Br)cc1)C2=O | -0.5 | . | 5.6 | -21.3 | 54.4* | 7.2
CCc1nc(N2CCCCC2)c2oc3ccccc3c2n1 | 8.1 | 3.0 | 38.0 | -10.6 | 3.4 | -17.7
COc1ccc(Cl)cc1NC(=O)CN(C1CCCCC1)S(C)(=O)=O | -1.3 | -1.0 | 0.5 | 33.4 | 68.4* | .
CCN(CC)S(=O)(=O)c1ccc(Cl)c(C(=O)Oc2cccc(-c3cnc4ccccc4n3)c2)c1 | -4.7 | -6.0 | -5.8 | -14.9 | 13.2 | 22.3
COc1cc(NC(=O)c2ccccc2)c(OC)cc1NC(=O)Cc1cccs1 | 38.9* | 0.0 | 0.8 | -108.0 | 61.5* | -10.1
CC1(c2ccccc2)CC(C)(C)n2c(O)c(C3=NC(=S)NC3=O)c3cccc1c32 (configuration not stated) | 10.5 | . | 11.3 | 21.6 | 60.2* | -5.8
O=S1(=O)N=C(Nc2ccc(N3CCOCC3)cc2)c2ccccc21 | -2.5 | -2.0 | 8.5 | -26.2 | 23.8 | -17.9
CCCC[C@H]1COCCS(=O)(=O)N1Cc1ccc(Br)cc1 | . | . | . | . | . | 4.0
c1csc(CN2CCOCC2)c1 | 2.4 | 2.0 | 82.8* | 20.9 | 18.5 | .
CC(=O)Nc1sc(N/N=C\c2ccccc2F)nc1-c1cccs1 | 5.2 | -8.0 | 5.0 | -8.8 | 62.0* | 25.2
O=C1C(c2cc(=O)c3ccccc3[nH]2)=C(O)c2ccccc21 | 3.5 | -2.0 | -16.7 | -63.4 | 47.3 | 18.0
CCOC(=O)c1cn(CC)c2ccc(S(=O)(=O)N3CCC(C)CC3)cc2c1=O | 7.8 | -2.0 | 1.2 | 19.0 | 43.0 | .
CCn1c(SCC(=O)Nc2nccc(C)n2)nc2ccccc21 | 6.5 | . | -6.7 | -35.1 | 9.0 | -19.1
CCN(CC)Cc1cc(NC2=NS(=O)(=O)c3ccccc32)ccc1OC(=O)c1ccccc1 | -1.4 | 0.0 | -0.8 | 1.8 | 11.9 | 6.9
Clc1ccccc1CN1CCc2sccc2C1 | 1.7 | -3.0 | -0.7 | 88.3* | 15.8 | .
O=C(Nc1ccccc1-c1ccccc1)c1cccc([N+](=O)[O-])c1 | 4.4 | -2.0 | -10.8 | -5.6 | 7.2 | 20.6
O=[N+]([O-])c1ccc2c(OCc3nnc(-c4ccccc4Br)o3)ncnc2c1 | 3.3 | . | 7.9 | 6.2 | 61.0* | -17.5
CC(=O)Nc1ccc(S(=O)(=O)Nc2ccc(C)c([N+](=O)[O-])c2)cc1 | 3.7 | 1.0 | -19.8 | -8.7 | 16.7 | -5.6
CCOC(=O)CNC(=O)N1CCCC(CNS(=O)(=O)Cc2ccccc2)C1 (configuration not stated) | 1.5 | 1.0 | -6.1 | -2.2 | -5.8 | .
Cc1cccc(NC(=O)C2C(C(=O)O)C3C=CC2C32CC2)c1C (configuration not stated) | -13.8 | -4.0 | -3.1 | 97.4* | 13.2 | -11.3
Cc1cccc(N2CCN(S(=O)(=O)c3ccc4c(c3)n(C)c(=O)c(=O)n4C)CC2C)c1 (configuration not stated) | -1.9 | -4.0 | 1.1 | 55.8* | 40.9 | -3.3
SMILES | eIF4E 4G PPI | Mcl-1 Bim block | 14-3-3 Bad inh | Mcl1-Bid inh | Mcl1-Noxa inh | Pf gamet viab
NC(=S)N/N=C/c1coc2ccc(Cl)cc2c1=O | 2.8 | 0.0 | 17.6 | -44.3 | 14.7 | .
N#Cc1ccc(Oc2ccc(/C=N/O)cn2)cc1 | -1.5 | -5.0 | 2.1 | 2.1 | 9.4 | -5.3
O=c1cc(-c2ccccc2)[nH]c2ccccc12 | 48.5*[fluorescence artefact?] | 0.0 | 13.2 | 17.6 | 13.4 | .
CCOc1ccc(NC(=O)Cn2sc3nc(C)cc(C)c3c2=O)cc1 | 16.8 | . | 5.9 | -117.3 | 51.4* | .
COc1ccccc1C(=O)OCC(=O)NC(=O)NCc1ccccc1 | -0.2 | -8.0 | 0.8 | 2.9 | -15.8 | -11.7
COc1ccc2nc(COC(=O)c3cccs3)c(C(C)=O)[n+]([O-])c2c1 | -2.3 | . | 2.7 | -91.1 | 16.2 | 22.6
CC(=O)Nc1ccc(C2=NNC(=Nc3ccc(S(=O)(=O)N4CCOCC4)cc3)SC2)cc1 | -0.1 | . | 4.3 | -20.5 | 80.2* | -11.0
CCNc1ccc(C2(O)C(=O)c3ccccc3C2=O)cc1 | 2.1 | 0.0 | -5.2 | -8.6 | -14.3 | -0.8
Nc1nnnn1CC(=O)N/N=C/c1cc([N+](=O)[O-])ccc1Cl | 0.5 | 1.0 | -5.8 | -29.7 | -4.2 | 2.9
COc1ccc2c(c1)c(=O)oc1cc(O)ccc12 | -2.3 | 0.0 | 3.7 | -10.2 | 6.0 | .
CCn1c(SCc2nc3ccccc3[nH]2)nnc1-c1ccc(OC)cc1 | 1.1 | -4.0 | 3.1 | -23.7 | -6.8 | .
COc1cc(/C=C2\SC(=S)N(Nc3ccccc3)C2=O)ccc1O | -0.1 | -3.0 | -16.1 | -4.9 | 29.5 | .
COc1ccc(NC2=NCC(=O)N2Cc2cccs2)cc1 | 42.8* | 2.0 | 74.9* | 17.4 | 32.2 | .
CCc1nc(N2CCN(Cc3ccc4c(c3)OCO4)CC2)c2oc3ccccc3c2n1 | 8.1 | -1.0 | 79.7* | -3.5 | 26.7 | 4.4
Cc1cccc(N=Cc2[nH]c3ccc(Br)c(Cl)c3c2O)c1 | 17.1 | -3.0 | 49.0 | 23.9 | 62.0* | -9.7
O=C(COC(=O)COc1ccccc1Cc1ccccc1)Nc1cccnc1Cl | -42.1 | -7.0 | 19.3 | 3.2 | 9.2 | 1.6
O=[N+]([O-])c1cccc(-c2nnc(-c3ccccc3)o2)c1 | 7.9 | 1.0 | 3.6 | -22.4 | -5.9 | -29.7
CC(C)COc1ccc(C(=O)Nc2ncn[nH]2)cc1 | . | . | . | . | . | 13.4
O=C(NCC1CCCO1)c1cc([N+](=O)[O-])ccc1Cl (configuration not stated) | 4.7 | -1.0 | -17.6 | 93.6* | 8.8 | -11.1
CCOC(=O)c1ccc(Nc2ccc(-c3ccc(OC)c(OC)c3)nn2)cc1 | -4.3 | -3.0 | 80.7* | 12.9 | 32.3 | 2.2
C#CCOCCOCCOCCNc1nc(N2CCN(C(=O)[C@H]([C@@H](C)O)n3cc(CCCCN)nn3)CC2)nc(N2CCN(C(=O)[C@H](Cc3ccc(O)cc3)n3cc(CCO)nn3)CC2)n1 | 2.2 | 0.0 | 40.3 | 3.6 | 21.3 | -6.2
CCc1ccccc1NC(=O)CN(C1CCCCC1)S(C)(=O)=O | . | . | . | . | . | 13.0
CCOc1cc(Br)c(Br)c(C=Nc2ccc(NC(C)=O)cc2)c1O | 3.9 | 4.0 | 44.2 | 6.0 | 51.0* | -1.3
N#C/C(=C(/O)c1ccc(-c2cccc([N+](=O)[O-])c2)o1)c1nc2ccccc2s1 | 25.0 | -1.0 | 92.4* | 15.1 | 88.3* | -6.5
